The source of these data is PubChem BioAssay (NCI).

Compounds without any hit were thinned out: in the full panel of roughly 83,000, 20% have a hit.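 In brief: 96-well plates, 48 h treatment, single concentration, percent growth endpoint.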 Activity calls are given as the source filed them. The calls were made as follows: active = growth percent below 10; inactive = the rest.

This experiment deals with HL-60(TB) leukemia. Nature of the experiment: NCI-60 one-dose screen, 48 h (100 = growth as untreated, 0 = no growth, -100 = all killed). The following applies: 10 µM unless noted.
Take `NS(=O)(=O)c1ccc(-n2cc(CC=O)nn2)cc1`: the growth was 105% (inactive). To `O=C1[C@@H]2Cc3c([nH]c4ccccc34)[C@@H](c3ccc(Cl)cc3)N2C(=O)CN1C1CCN(Cc2ccccc2)CC1` belongs -9.39% (active).

For the molecule `Nc1cc(C(=O)N/N=C\c2ccc(OC(F)F)c(OC3CCCC3)c2)nn1CC(O)c1ccccc1` (stereo not given), the growth was 91.3% (inactive).

For `O=S(=O)(NCCCNc1nccc(-c2[nH]c(-c3ccccc3)nc2-c2ccc(F)c(O)c2)n1)c1ccccc1`, the growth is 90.6% (inactive). To `Cc1ccc(CNS(=O)(=O)/N=C2\NC(=O)NC2=C(Cl)Cl)cc1` belongs 28.6% (inactive); to `Nc1cc(F)ccc1NC(=O)c1ccc(NC(=O)C/C=C/c2cccnc2)cn1`, 11.3% (inactive). In the case of `CN1CCN(Cc2ccc(NC(=O)c3cncc(C#Cc4cnc5ccc(NCCCO)nn45)c3)cc2C(F)(F)F)CC1`, the growth is -8.59% (active). The same measure for `CC(=O)Oc1ccccc1C(=O)Nc1ccc(C(=O)/C=C/c2ccncc2)cc1`: 7.33% (active). To `N/C(=N\C(N)=N\c1nc2ccccc2s1)c1ccc(C(F)(F)F)cc1` belongs 53.6% (inactive).

`COc1cc(C2=NN(C(C)=O)C(c3ccc(N4CCOCC4)cc3)C2)cc(OC)c1OC` (stereo not given): the growth was 105% (inactive). To `Cc1cn(-c2cc(NC(=O)c3cncc(C#Cc4cnc5ccc(OCCCS(C)(=O)=O)nn45)c3)cc(C(F)(F)F)c2)cn1` belongs -6.15% (active); to `Cc1cc(C(NC(=O)CCCCCNc2cccc3c2C(=O)N(C2CCC(=O)NC2=O)C3=O)c2ccc3c(c2)OC(F)(F)O3)c(O)c2ncccc12` (stereo not given), 19.7% (inactive). The same measure for `O=C(Nc1ccc2c(ccn2Cc2ccccn2)c1)c1cnccn1`: 131% (inactive); for `CN(C)CCCOc1c2ccccc2nc2c1oc1ccc(Cl)cc12`: 9.14% (active); for `Cc1ccc(-c2cc3nc(C(Cl)Cl)nc(-c4cccs4)n3n2)cc1`: 23.9% (inactive). To `CCOC(=O)c1cnc2c(-c3ccc(Cl)c(Cl)c3)cnn2c1` belongs 59.5% (inactive); to `COc1cc(/C=C/C(=O)c2ccc(NC(=O)CSc3nnc(-c4ccc5nc(-c6ccccc6)[nH]c5c4)o3)cc2)cc(OC)c1OC`, 69% (inactive). Regarding `N/C(=N\c1nc2ccc([N+](=O)[O-])cc2s1)C(Cl)(Cl)Cl`, the growth was 20.7% (inactive). As for `CCOc1ccc([C@H]2C(C(=O)c3ccc(Cl)cc3)C3(N[C@@H]2c2ccccc2)C(=O)Nc2ccc(Br)cc23)cc1` (stereo not given in full), the growth was 15.2% (inactive). The same measure for `Nc1nc(N)c2c(n1)NC(c1ccc(C(F)(F)F)cc1)CC(c1ccc(Nc3nc(NCCO)nc(N4CCOCC4)n3)cc1)=N2` (stereo not given): 21.4% (inactive); for `COC1CCN(Cc2ccc3c(NNC(=O)c4cnccn4)nc4cc(F)ccc4n23)C1` (stereo not given): -19.4% (active). The same measure for `C#CCOc1ccc(C(Nc2ccc(OC)cc2)c2nnnn2C2CCCCC2)cc1` (stereo not given): 84.7% (inactive); for `O=C1Nc2ccc(Cl)cc2/C1=C/c1ccc(OCc2ccc(F)cc2)cc1`: 94.6% (inactive); for `CCN1CCN(Cc2ccc(C(=O)Nc3ccc(C)c(Oc4ccc(-c5[nH]nc6ncnc(N)c56)cc4)c3)cc2C(F)(F)F)CC1`: 139% (inactive). For the molecule `C=C1CCc2nc(SCC(=O)O)ccc2N1`, the growth was 96% (inactive). The same measure for `COc1cccc(NC2=CC(=O)C(C)=C(C)C2=O)c1`: 3.49% (active); for `CCN1C(=S)N(CC)C2C1N=C(SC)N2/N=C/C=C/c1ccccc1[N+](=O)[O-]` (stereo not given): 84.3% (inactive); for `COc1cc2oc(-c3cccc(C(=O)N[C@@H](CC(C)C)C(=O)OC(C)(C)C)c3)cc(=O)c2c(OC)c1OC`: 76.8% (inactive). The same measure for `Cc1ccc(C(=O)Nc2cccc(C(F)(F)F)c2)cc1Nc1nc(-c2cnccn2)nc2c1cnn2C`: 22% (inactive); for `Cc1ccccc1NC(=O)Nc1nc2ccc([N+](=O)[O-])cc2s1`: -27.7% (active). To `NS(=O)(=O)c1cccc(Nc2nc(SCC(=O)c3ccc([N+](=O)[O-])cc3)nc3ccccc23)c1` belongs 0.866% (active); to `COc1ccc(-c2nnc(SCc3ccc(O)c4ncccc34)n2-c2ccccc2)cc1`, 10.9% (inactive); to `COc1ccc(CN2C(=O)/C(=C/c3nc(CO)cs3)SC2=S)cc1`, 58.9% (inactive). For `N#Cc1ccc(C(=O)CSc2nc(Nc3ccc(S(N)(=O)=O)cc3)c3ccccc3n2)cc1`, the growth was 105% (inactive). To `CCOC(=O)c1c(Nc2ccccc2)nn2c(-c3cccs3)ccnc12` belongs 74.9% (inactive); to `C(=N\Nc1nc(N/N=C/c2ccc3c(c2)OCO3)nc(N2CCCCC2)n1)/c1ccc2c(c1)OCO2`, 60.4% (inactive). To `COCCOc1ccc2ncc(C#Cc3cncc(C(=O)Nc4ccc(CN5CCN(C)CC5)c(C(F)(F)F)c4)c3)n2n1` belongs 16.7% (inactive); to `O=C(O)c1ccc(-n2cc(CNc3cccc(Cl)c3)c(-c3ccc(F)cc3)n2)cc1`, 105% (inactive); to `C(=C(\C1=NCCN1)n1cnc2ccccc21)/c1cccc2ccccc12`, 71.6% (inactive). Regarding `Fc1ccc(-c2cc3nc(C(Cl)Cl)nc(-c4ccc(Cl)cc4)n3n2)cc1`, the growth was -4.23% (active).
